# According to PubChem BioAssay:
# Activity calls are given as the source filed them. Unless noted, the rule behind the calls is not given here.
# What was measured:
# [1] = resazurin metabolic signal in HepG2 cells – cell-based, resazurin fluorescence, 24 h, PK04 Diversity Set, profiling panel (AID 1172); conditions: HepG2 viability, higher = more signal
# [2] = budding yeast growth changes without added modifier – OD600, strain BY4716, 24 h, basal condition, primary screen (AID 1173); conditions: S. cerevisiae BY4716 growth, OD600, 24 h; higher = more signal, called active from +8 up or from −8 down
# [3] = viability profiling in MM1S myeloma cells – cell-based, resazurin fluorescence, basal, 24 h, PK04 Diversity Set, profiling panel (AID 1174); conditions: higher = more signal, called active from +8 up or from −8 down;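 note: MM1S multiple myeloma cell line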
# [4] = target: Dihydroorotate dehydrogenase (quinone), mitochondrial (Plasmodium falciparum (isolate 3D7)) (UniProt Q08210); test: inhibition of P. falciparum DHODH – biochemical, C-terminal His tag, absorbance 600 nm, primary screen (AID 1175); conditions: PfDHODH enzyme, DCIP absorbance 600 nm; higher = more signal, called active from +8 up or from −8 down;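 note: recombinant parasite enzyme with a five histidine tag at its C terminus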
# [5] = inhibition of PAO1 biofilm formation – strain PAO1, LB-PBS medium, absorbance 600 nm, primary screen (AID 1176); conditions: P. aeruginosa PAO1 growth/biofilm, A600, 12 h; higher = more signal
# [6] = growth modulation of vineyard yeast isolate – strain RM11-1a, OD600, basal, 24 h, primary screen (AID 1177);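 note: cultures grown under basal conditions with no added stressor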; conditions: S. cerevisiae RM11-1a growth, OD600, 24 h; higher = more signal, called active from +8 up or from −8 down
# [7] = growth of efflux-deficient E. coli DRC39 – strain DRC39, OD650, 24 h, E. coli filamentation inducers, primary screen (AID 1178);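 note: growth measured as culture turbidity by optical density at 650 nm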; conditions: E. coli DRC39 acrAB, higher = more signal, called active from +8 up or from −8 down
# [8] = growth of efflux-deficient E. coli DRC39 – strain DRC39, OD650, 48 h, E. coli filamentation inducers, primary screen (AID 1179);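 note: screen aims at cell division blockers that make cells filament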; conditions: E. coli DRC39 delta-acrAB growth, higher = more signal, called active from +8 up or from −8 down
# [9] = viability profiling in RPMI8226 myeloma cells – cell-based, resazurin fluorescence, basal, 24 h, PK04 Diversity Set, profiling panel (AID 1180); conditions: higher = more signal;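 note: RPMI8826 multiple myeloma cell line at 5000 cells per well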
# [10] = target: E3 ubiquitin-protein ligase XIAP (Homo sapiens) (UniProt P98170); test: small molecules binding XIAP protein – biophysical, small-molecule microarray, fluorescence 635 nm, primary screen (AID 1181); conditions: higher = more signal;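 note: score merges 667 nm emission and signal to noise over triplicate slides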
# [11] = tested on: XIP peptide (Xip251-270) binding; test: XIP fragment 251-270 binding compounds – biochemical, small-molecule microarray, fluorescence 635/667 nm, 0.1 µg/mL protein, primary screen (AID 1182); conditions: fluorescent protein binding, 635 nm, higher = more signal, called active from +8 up or from −8 down
# XIP peptide (Xip251-270) = test: compounds binding XIP fragment 251-270 – biochemical, small-molecule microarray, fluorescence 635/667 nm, 0.5 µg/mL protein, primary screen (AID 1183); conditions: fluorescence 635 nm, higher = more signal
# [12] = blood-stage malaria parasite viability loss – strain 3D7, DAPI fluorescence, 100 nL, primary screen (AID 1184);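 note: parasites grown inside human red blood cells in medium with human serum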; conditions: P. falciparum 3D7 growth, 3 d, higher = more signal
# [13] = target: Homeobox protein Hox-A13 (Mus musculus) (UniProt Q62424); test: disruptors of Hoxa13 oligonucleotide interaction – biochemical, fluorescence polarization, labeled oligonucleotide, primary screen (AID 1185); conditions: Hoxa13:DNA binding, 15 min, higher = more signal, called active from +8 up or from −8 down
# [14] = blockers of DNA damage checkpoint Chk1 activation – imaging, HeLa, hydroxyurea, phospho-Chk1 antibody, percent positive cells, primary screen (AID 1186); conditions: hydroxyurea-induced phospho-Chk1 immunofluorescence imaging, higher = more signal
# [15] = blockers of DNA damage checkpoint Chk1 activation – imaging, HeLa, hydroxyurea, phospho-Chk1 nuclear intensity, primary screen (AID 1187); conditions: hydroxyurea-induced phospho-Chk1 immunofluorescence imaging, higher = more signal
# Sequence of E3 ubiquitin-protein ligase XIAP (Homo sapiens) (P98170 whole entry, looked up, the tested form may be a part): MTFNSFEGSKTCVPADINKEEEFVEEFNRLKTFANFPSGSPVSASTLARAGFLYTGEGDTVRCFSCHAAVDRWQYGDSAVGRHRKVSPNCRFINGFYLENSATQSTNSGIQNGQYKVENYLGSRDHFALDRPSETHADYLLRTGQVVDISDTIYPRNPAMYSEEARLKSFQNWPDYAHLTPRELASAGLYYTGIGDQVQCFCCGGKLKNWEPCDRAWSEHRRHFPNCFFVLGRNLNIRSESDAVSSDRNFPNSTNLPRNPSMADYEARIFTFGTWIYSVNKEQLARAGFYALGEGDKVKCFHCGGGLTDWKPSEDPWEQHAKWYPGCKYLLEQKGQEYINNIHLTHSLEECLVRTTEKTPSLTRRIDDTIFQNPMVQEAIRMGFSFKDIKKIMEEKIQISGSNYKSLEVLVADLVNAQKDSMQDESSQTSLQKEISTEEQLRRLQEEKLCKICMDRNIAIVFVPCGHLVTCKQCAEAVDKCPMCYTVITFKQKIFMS
# Sequence of Homeobox protein Hox-A13 (Mus musculus) (Q62424 whole entry, looked up): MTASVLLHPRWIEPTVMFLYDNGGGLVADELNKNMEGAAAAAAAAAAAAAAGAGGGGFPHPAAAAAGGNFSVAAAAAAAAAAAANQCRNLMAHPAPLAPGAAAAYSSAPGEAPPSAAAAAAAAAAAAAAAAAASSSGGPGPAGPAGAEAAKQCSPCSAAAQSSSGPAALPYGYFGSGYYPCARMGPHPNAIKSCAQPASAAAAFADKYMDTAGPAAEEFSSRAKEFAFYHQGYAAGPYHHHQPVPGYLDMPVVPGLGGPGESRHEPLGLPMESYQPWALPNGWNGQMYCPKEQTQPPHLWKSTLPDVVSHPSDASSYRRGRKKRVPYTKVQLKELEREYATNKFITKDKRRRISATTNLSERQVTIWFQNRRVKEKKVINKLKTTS
# Sequence of Dihydroorotate dehydrogenase (quinone), mitochondrial (Plasmodium falciparum (isolate 3D7)) (Q08210 whole entry, looked up): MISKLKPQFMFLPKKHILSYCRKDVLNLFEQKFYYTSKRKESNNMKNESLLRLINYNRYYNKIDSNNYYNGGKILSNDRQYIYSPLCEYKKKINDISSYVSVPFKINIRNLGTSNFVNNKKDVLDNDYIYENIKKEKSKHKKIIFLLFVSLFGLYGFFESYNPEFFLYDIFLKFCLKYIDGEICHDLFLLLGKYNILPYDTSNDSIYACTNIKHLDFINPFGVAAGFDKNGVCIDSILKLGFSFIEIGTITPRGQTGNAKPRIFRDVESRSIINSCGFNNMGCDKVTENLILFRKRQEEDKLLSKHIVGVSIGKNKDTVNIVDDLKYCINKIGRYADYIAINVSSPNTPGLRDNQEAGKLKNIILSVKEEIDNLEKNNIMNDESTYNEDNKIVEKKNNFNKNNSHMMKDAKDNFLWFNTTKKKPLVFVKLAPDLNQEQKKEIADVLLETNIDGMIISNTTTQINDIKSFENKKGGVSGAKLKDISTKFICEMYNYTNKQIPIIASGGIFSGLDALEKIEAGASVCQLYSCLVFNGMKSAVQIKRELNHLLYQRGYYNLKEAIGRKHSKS
Structure (SMILES),z-score [1],z-score [2],z-score [3],composite z-score [4],z-score [5],z-score [6],z-score [7],z-score [8],z-score [9],composite z-score [10],composite z-score [11],composite z-score (XIP peptide (Xip251-270)),z-score [12],z-score [13],z-score [14],z-score [15]
Cc1ccc(S(=O)(=O)N2[C@@H](c3ccccc3)C(C(=O)O)=CC[C@H]2c2ccccc2)cc1,-1.18,0.131 (inactive),-2.14 (inactive),1.03 (inactive),-0.0727 (inactive),0.256 (inactive),-0.992 (inactive),-1.25 (inactive),-1.8,0.261,-0.141 (inactive),0.0514,-1.02,-3.76 (inactive),-0.354 (inactive),-0.449 (inactive)
[N-]=[N+]=NCc1ccccc1C[C@]1(C(=O)N2CCCCC2)N=C(c2ccc(OCCCO)cc2)O[C@H]1c1ccccc1CN=[N+]=[N-],-0.182,1.06 (inactive),-1.32 (inactive),-0.266 (inactive),1.76 (inactive),0.736 (inactive),0.0687 (inactive),-0.352 (inactive),-2.22,0.377,1.52 (inactive),0.811,-2.32,1.1 (inactive),-0.0016 (inactive),0.164 (inactive)
O=C1OCCC/C=C\[C@H]2OC34C=CCN(CCN5CCOCC5)C(=O)[C@H]3N(CCCCCO)C(=O)[C@@H]4C12 (stereo partly drawn),-0.567,-0.0575 (inactive),-0.193 (inactive),0.286 (inactive),-0.0432 (inactive),-0.634 (inactive),0.157 (inactive),0.0435 (inactive),0.0501,-0.124,0.853 (inactive),-0.733,1.82,-4.6 (inactive),0.564 (inactive),0.292 (inactive)
CN(C)c1ccc(C(O)C2C=CC3C(=O)NC(=O)C3N2Nc2ccc(Cl)cc2Cl)cc1 (stereo not drawn),-0.492,0.454 (inactive),-1.44 (inactive),0.438 (inactive),0.683 (inactive),0.839 (inactive),0.221 (inactive),0.0462 (inactive),-1.44,0.0914,-0.0906 (inactive),0.16,-0.599,-4.19 (inactive),-0.0923 (inactive),0.0147 (inactive)
COCCOC(=O)N1C(=O)[C@@]2(c3cc(C#CCNC(N)=O)ccc31)[C@H](c1ccccc1OCCO)N1[C@H](c3ccccc3)[C@H](c3ccccc3)OC(=O)[C@H]1[C@@H]2C(=O)NC[C@H](O)c1ccccc1,0.904,2.79 (inactive),0.335 (inactive),1.03 (inactive),0.87 (inactive),2.1 (inactive),0.183 (inactive),-0.32 (inactive),0.152,-0.0911,0.88 (inactive),0.8,-1.84,-3.26 (inactive),0.0689 (inactive),-0.158 (inactive)
CCOC(=O)C[C@H]1[C@H](OC(=O)c2cc3ccccc3oc2=O)[C@@H](NC(=O)C2CCCCC2)c2cc(OCCCO)ccc2N1C(=O)c1ccc2ccccc2n1,-0.35,1 (inactive),0.201 (inactive),0.884 (inactive),-0.0339 (inactive),1.58 (inactive),0.205 (inactive),0.0214 (inactive),0.15,-0.22,-0.0413 (inactive),0.522,-0.292,-4.56 (inactive),0.453 (inactive),0.333 (inactive)
COCCOC(=O)N1C(=O)[C@@]2(c3cc(C#CCC(C(=O)OC)C(=O)OC)ccc31)[C@H](c1ccccc1OCCO)N1[C@H](c3ccccc3)[C@H](c3ccccc3)OC(=O)[C@H]1[C@@H]2C(=O)N1CCCCCCC1,1.16,1.29 (inactive),0.883 (inactive),0.243 (inactive),1.48 (inactive),2.14 (inactive),0.189 (inactive),0.364 (inactive),1.58,0.361,0.856 (inactive),0.597,-1.97,2.94 (inactive),-0.304 (inactive),-0.309 (inactive)
C#C[C@H](O[Si](C#Cc1ccccc1)(C(C)C)C(C)C)c1ccccc1,-0.271,-17.7 (active),-0.633 (inactive),-0.203 (inactive),0.738 (inactive),-11.8 (active),-0.329 (inactive),0.127 (inactive),-0.533,0.0049,0.114 (inactive),0.311,-1.16,-1.52 (inactive),0.116 (inactive),0.201 (inactive)
COC(=O)[C@H]1[C@@H]2COc3ccccc3[C@H]2N[C@H]1C(=O)OC,0.0968,-1.81 (inactive),-0.586 (inactive),-16.2 (active),-0.508 (inactive),-0.398 (inactive),0.226 (inactive),0.398 (inactive),-0.139,0.0432,0.22 (inactive),0.522,0.535,-0.726 (inactive),-0.953 (inactive),-0.134 (inactive)
O=C1C2C=CC(C(O)C(c3ccccc3)c3ccccc3)N(Nc3ccc([N+](=O)[O-])cc3)C2C(=O)N1c1ccccc1 (stereo not drawn),0.867,0.852 (inactive),0.0597 (inactive),0.665 (inactive),0.89 (inactive),0.601 (inactive),-1.12 (inactive),0.058 (inactive),-1.03,0.0553,-0.0268 (inactive),0.747,0.535,-1.88 (inactive),0.349 (inactive),0.0443 (inactive)
CC[C@H]1C2=C3C(CC[C@H]4C(OC)OC[C@](C)([C@@H]34)N(C(=O)OC(C)(C)C)C2)C(CO)C1CO (stereo partly drawn),-0.453,0.145 (inactive),-0.713 (inactive),-0.929 (inactive),0.452 (inactive),-0.681 (inactive),-0.0328 (inactive),0.753 (inactive),-0.141,0.26,0.442 (inactive),0.701,-0.62,-4.74 (inactive),-1.37 (inactive),-1.18 (inactive)
CCCC=C(CCC)[C@@H](NS(=O)(=O)c1ccc(C(F)(F)F)cc1)c1ccc(-c2ccccc2)cc1,2.18,1.05 (inactive),1.14 (inactive),0.472 (inactive),-1.16 (inactive),1.41 (inactive),0.0852 (inactive),-0.839 (inactive),0.719,0.0264,0.14 (inactive),0.0936,-0.334,-1.61 (inactive),-0.208 (inactive),-0.144 (inactive)
O=C(NCc1ccccc1)c1ccc(Br)cc1[N+](=O)[O-],0.0759,-2.42 (inactive),0.0636 (inactive),-1.37 (inactive),-0.131 (inactive),-0.465 (inactive),0.986 (inactive),-0.411 (inactive),-0.447,-0.127,0.103 (inactive),0.0871,2.11,0.513 (inactive),0.225 (inactive),0.119 (inactive)
CCc1cccc(NC(=O)O[C@H]2[C@H](OC(=O)Nc3ccccc3)[C@@H](OC(=O)Nc3ccccc3)[C@@H](OC)O[C@@H]2CO)c1,-2.9,0.28 (inactive),-5.58 (inactive),0.189 (inactive),0.497 (inactive),2.4 (inactive),1.47 (inactive),0.711 (inactive),-4.86,0.0153,0.652 (inactive),0.886,-2.16,-5.07 (inactive),-0.235 (inactive),-0.0949 (inactive)
CCCC=C(CCC)[C@@H](NS(=O)(=O)c1ccc(-c2ccccc2)cc1)c1ccc(C(=O)OC)cc1,0.0252,1.72 (inactive),0.303 (inactive),-4.09 (inactive),2.67 (inactive),0.239 (inactive),-0.811 (inactive),-0.299 (inactive),0.305,-0.0948,0.046 (inactive),-0.203,-1.37,-1.02 (inactive),-0.361 (inactive),-0.761 (inactive)
O=C1NC(=O)C2C1C=CC(C(O)C=Cc1ccc([N+](=O)[O-])cc1)N2Nc1ccccn1 (stereo not drawn),-0.629,-0.203 (inactive),-0.373 (inactive),0.643 (inactive),1.23 (inactive),0.086 (inactive),0.195 (inactive),-0.466 (inactive),-0.742,0.289,0.433 (inactive),0.792,-0.304,-1.88 (inactive),-0.746 (inactive),-0.987 (inactive)
C[C@@H]1NC(=O)[C@H](Cc2ccccc2)NC(=O)[C@@]23C(=O)N[C@@H](Cc4ccccc4)C2[C@H](C)[C@@]2(C)O[C@H]2C3/C=C/C/C=C\CNC1=O (stereo partly drawn),-0.51,-0.256 (inactive),-0.0224 (inactive),0.398 (inactive),0.236 (inactive),0.657 (inactive),-0.593 (inactive),-0.514 (inactive),-0.0497,-0.119,-0.138 (inactive),0,-0.5,-6.67 (inactive),0.4 (inactive),0.374 (inactive)
CCOC(=O)C1=CC[C@@H](c2ccc(-c3ccc(OCc4ccccc4)cc3)c(OC)c2)N(S(=O)(=O)c2ccc(C)cc2)[C@H]1c1ccccc1,0.899,0.0553 (inactive),0.25 (inactive),0.917 (inactive),0.325 (inactive),-0.0764 (inactive),0.263 (inactive),1.3 (inactive),0.894,-0.02,0.525 (inactive),0.6,-1.94,-0.242 (inactive),-1.04 (inactive),-0.995 (inactive)
